Screening results (PubChem BioAssay)
Gli-Sufu antag: antagonists of Gli-Sufu signaling; Sufu-KO-LIGHT fibroblasts, Gli luciferase reporter luminescence; inhibition, % at 5 µM; actives 0.74% (n = 340,000);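 active = inhibition above about 55%, limit read from the data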
SRC3 inh: inhibits human SRC3 coactivator; Q9Y6Q9; HEK293 GAL4-SRC3 luciferase reporter, luminescence; inhibition, % at 3.6 µM; actives 0.17% (n = 360,000); AID 588352;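 active = inhibition above a per-campaign cutoff, the mean of all compounds plus 3 SD, cut at about 60% in these data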;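 also: higher means less SRC3-driven luciferase light from the GAL4 reporter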
NCOA2 inhibitor: human SRC2 (NCOA2) inhibition | Q15596 | HEK293 GAL4-SRC2 luciferase reporter, luminescence | inhibition, % at 9 µM | actives 0.17% (n = 370,000) | AID 651957;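 active = inhibition above the mean inhibition of all tested compounds plus 3 SD, set per campaign, cut at about 52% in these data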
NR5A2 inv ag: NR5A2 inverse agonism in reporter assay; O00482; HEK293T StAR-luciferase reporter, LRH-1 transfected, 24 h; inhibition, % at 3.6 µM; actives 0.13% (n = 360,000); AID 602396;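 active = inhibition above the mean inhibition of all tested compounds plus 3 SD, cut at about 73% in these data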
NR2F2 inh: NR2F2 (human) inhibition, primary screen | HEK293T NGFI-A luciferase reporter, luminescence | actives 0.7% (n = 370,000) | inhibition, % at 8.6 µM | P24468 | AID 686940;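 active = inhibition above a per-plate cutoff, mean inhibition of test wells between control levels plus 3 SD, cut at about 38% in these data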;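 also: cells cotransfected with COUP-TFII expression vector driving the NGFI-A reporter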
NCOA1 inh: human NCOA1 inhibition. Q15788. actives 0.12% (n = 360,000). HEK293 GAL4-SRC1 luciferase reporter, luminescence. inhibition, % at 3.6 µM;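 active = inhibition above the campaign mean plus 3 SD, with each screening campaign given its own cutoff, cut at about 60% in these data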
VP16 Luc counter: VP16 inhibition counter-screen for COUP-TFII | inhibition, % at 8.5 µM | shares compounds with NR2F2 inh | HEK293 Gal4-VP16 luciferase reporter, luminescence | actives 25% (n = 2,500) | AID 687007; in the data active = inhibition above about 13%
COUP-TFII conf: COUP-TFII (NR2F2) inhibition, confirmation assay. inhibition, % at 8.5 µM. actives 45% (n = 2,500). HEK293 NGFI-A luciferase reporter, luminescence. shares compounds with NR2F2 inh. AID 687008;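 active = mean inhibition over three repeats above a set limit taken from the earlier primary screen, cut at about 38% in these data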
Of the large screens only hits and unclear results are named; the others gave an inactive call (follow-up assays come after a bar, where shown). This is a sample that favours compounds with a hit; in the whole collection about 1.3% have one here.

COc1ccc(C(=O)NNC(=O)CSc2nnc3ccccn23)cc1OC	none
COc1ccc(NC(=O)c2ccc(S(=O)(=O)N(C)c3ccccc3)cc2)cn1	NR2F2 inh 41.1 | VP16 Luc counter inactive | COUP-TFII conf inactive
C[C@@H]1C=CCCO[C@]12C(=O)N(Cc1ccc(Br)cc1)c1ccccc12	none (no result: Gli-Sufu antag, SRC3 inh, NR5A2 inv ag, NCOA1 inh)
O=C(/C=C/c1ccc([N+](=O)[O-])cc1)c1ccccc(=O)c1O	NR2F2 inh 42.8 | VP16 Luc counter inactive | COUP-TFII conf 59.3
Cc1ccoc1C(=O)Nc1ccc(CC(=O)O)cc1	NCOA2 inhibitor 83, NR2F2 inh 76 | VP16 Luc counter 70 | COUP-TFII conf 66
CN1CCN(/N=C/c2nc(-c3ccc(Cl)cc3)n3ccccc23)CC1	none
O=C(N[C@@H]1CC[C@H]2SC[C@H](C(=O)O)N2C1=O)OCC1c2ccccc2-c2ccccc21	none (no result: Gli-Sufu antag, SRC3 inh, NR5A2 inv ag, NCOA1 inh)
COc1ccc2c(c1)C(NC(=O)C(F)(F)F)CC21CCCCC1 (stereo not drawn)	none (no result: Gli-Sufu antag, SRC3 inh, NR5A2 inv ag, NCOA1 inh)
CCN1C(=O)C(=O)c2cc(C)ccc21	none
CCOC(=O)c1cnc(-n2nc(C)cc2C)nc1NC1CCCC1	NR2F2 inh 44 | VP16 Luc counter inactive | COUP-TFII conf 56
O=C(Nc1ccn(Cc2c(F)c(F)cc(F)c2F)n1)c1ccc(COc2ccccc2Cl)cc1	none (no result: NCOA2 inhibitor, NR2F2 inh)
CCOC(=O)Cc1nn(Cc2nc(-c3ccc(C#N)cc3)cs2)c(=O)c2ccccc12	NR2F2 inh 39.4 | VP16 Luc counter 16.8 | COUP-TFII conf inactive
FC(F)Sc1ccc(-n2cc(-c3ccc(Cl)cc3)[n+]3c2CCC3)cc1	none
C[C@H]1CN([C@@H](C)CO)C(=O)CCCn2cc(nn2)CO[C@@H]1CN(C)C(=O)c1ccccc1	none (no result: Gli-Sufu antag, SRC3 inh, NR5A2 inv ag, NCOA1 inh)
O=C(COC(=O)c1n[nH]c2ccccc12)Nc1ccc(S(=O)(=O)N2CCCC2)cc1	NR2F2 inh 46.4 | VP16 Luc counter inactive | COUP-TFII conf inactive
Cc1cc2c(nc1C)CCCN2Cc1ccccn1	none (no result: Gli-Sufu antag, SRC3 inh, NR5A2 inv ag, NCOA1 inh)
CCN(c1ccc(NC(=O)c2ccc(N3CCCC3=O)cc2)cc1)C(C)C	NR2F2 inh 48.6 | VP16 Luc counter inactive | COUP-TFII conf inactive
C[n+]1ccc(/C=C/c2ccc(Br)cc2)cc1	none
Cc1cccc(C(=O)O/N=C(\N)c2ccccn2)c1	NR2F2 inh 47 | VP16 Luc counter inactive | COUP-TFII conf inactive
COc1ccc(CC2CCN(c3ncnc4sccc34)CC2)cc1	NR2F2 inh 68 (no result: Gli-Sufu antag, SRC3 inh, NCOA2 inhibitor, NR5A2 inv ag, NCOA1 inh) | VP16 Luc counter inactive | COUP-TFII conf 59
Cn1nc(C(=O)NC2CCCN(Cc3ccccc3F)C2)c2ccccc2c1=O (stereo not drawn)	none
COc1cccc2c(NCc3ccccc3)nc(-n3c(N)nc4ccccc43)nc12	NR2F2 inh 100.4 (no result: Gli-Sufu antag, SRC3 inh, NCOA2 inhibitor, NR5A2 inv ag, NCOA1 inh) | VP16 Luc counter 48.6 | COUP-TFII conf inactive
COc1cc(C=Nc2c(C)cc(C)cc2C)ccc1OC(C)=O	NR2F2 inh 49.7 | VP16 Luc counter inactive | COUP-TFII conf inactive
COC(=O)c1[nH]c2c(c1C)C(=O)CC(c1ccc(OC)cc1)C2 (stereo not drawn)	none
c1ccc2c(c1)[nH]c1c(N3CCCC3)ncnc12	NR2F2 inh 44.1 | VP16 Luc counter inactive | COUP-TFII conf inactive
Cc1cc(/C=N/n2cnnc2)c(C)n1-c1ccc(Cl)cc1	none
O=C(Nc1ccc(Cl)cc1)/C(=C/c1cccc(O)c1)c1nc2ccccc2s1	NCOA2 inhibitor 55, NR2F2 inh 66 | VP16 Luc counter 40 | COUP-TFII conf 54
CN(C(=O)c1cnc(N2CCN(c3ncccn3)CC2)c2ccccc12)c1ccc(Cl)cc1	none
COCc1cc(N2CCNC[C@H]2C)ccc1N1CCS(=O)(=O)CC1	none (no result: Gli-Sufu antag, SRC3 inh, NR5A2 inv ag, NCOA1 inh)
COc1ccc(CNC(=O)c2cccc3c(-c4cccc(C(N)=O)c4)coc23)cc1OC	NR2F2 inh 86.0 (no result: Gli-Sufu antag) | VP16 Luc counter inactive | COUP-TFII conf 73.5
COc1ccc(NC(=O)C2CCCNC2)cc1OCC(C)C (stereo not drawn)	none
COCC(=O)OC1CCn2c1nc1c2C(=O)C(C)=C(NC(C)=O)C1=O (stereo not drawn)	SRC3 inh 88, NCOA2 inhibitor 73, NR5A2 inv ag 96, NR2F2 inh 72, NCOA1 inh 90 | VP16 Luc counter 50 | COUP-TFII conf 74
Cc1nc2ccc(NC(=O)c3ccc(S(=O)(=O)N(C)c4ccccc4)cc3)cc2s1	NR2F2 inh 49.1 | VP16 Luc counter inactive | COUP-TFII conf inactive
Cc1ccc(F)cc1CNC(=O)c1cc(COc2ccc3ncccc3c2)on1	NR2F2 inh 41.1 | VP16 Luc counter inactive | COUP-TFII conf 49.5
Cc1onc(-c2ccccc2)c1C(=O)NC(=S)NNC(=O)c1ccc(O)cc1	none
S=c1[nH]nc(-c2n[nH]c3c2CCC3)n1N=Cc1ccc(Br)s1	none (no result: Gli-Sufu antag, SRC3 inh, NR5A2 inv ag, NCOA1 inh)
COCc1[nH]nc2c1C(c1ccc(C)cc1)N(c1ccc(OC)cc1)C2=O (stereo not drawn)	none (no result: Gli-Sufu antag, SRC3 inh, NR5A2 inv ag, NCOA1 inh)
COC(=O)[C@]12C[C@H](CC(=O)NCc3cccs3)C(=O)N(CCC3=CCCCC3)C1=C[C@H](COCc1ccccc1)O[C@@H]2C	none (no result: Gli-Sufu antag, SRC3 inh, NR5A2 inv ag, NCOA1 inh)
COc1cc(-c2coc3c(C(=O)NCc4ccc(OC)c(OC)c4)cccc23)ccc1O	NR2F2 inh 66.6 (no result: Gli-Sufu antag) | VP16 Luc counter inactive | COUP-TFII conf 62.6
COCCn1c(C)cc(C(=O)COc2nc3ccccc3nc2C)c1C	NR2F2 inh 67.3 | VP16 Luc counter inactive | COUP-TFII conf 46.7
CCCOc1ccc(Cn2cnc3ccccc32)cc1	NR2F2 inh 38.0 | VP16 Luc counter inactive | COUP-TFII conf inactive
Cc1cccc(-n2ncc3c2CCCC3NC(=O)C2(C(N)=O)CC2)c1C (stereo not drawn)	Gli-Sufu antag 63.2, NR2F2 inh 65.7 | VP16 Luc counter inactive | COUP-TFII conf 51.6
CCn1c(C)cs/c1=N\S(=O)(=O)c1ccccc1	none
Cc1cc(NS(=O)(=O)c2ccc(NC(=O)CSc3nnc(-c4ccncc4)n3Cc3ccco3)cc2)nc(C)n1	none (no result: Gli-Sufu antag, SRC3 inh, NR5A2 inv ag, NCOA1 inh)
CN1/C(=C\C=C2/SC(=S)NC2=O)C(C)(C)c2ccccc21	Gli-Sufu antag 71.1, NR2F2 inh 41.8 | VP16 Luc counter 13.7 | COUP-TFII conf inactive
COc1ccc(-c2nnc(SCC(=O)NN=Cc3c(O)ccc4ccccc34)n2-c2ccc(OC)cc2)cc1	none (no result: Gli-Sufu antag, SRC3 inh, NR5A2 inv ag, NCOA1 inh)
CCC(C)NC(=O)CSc1nnc(-c2cc(OC)c(OC)c(OC)c2)o1 (stereo not drawn)	none (no result: Gli-Sufu antag, SRC3 inh, NR5A2 inv ag, NCOA1 inh)
COC(=O)CC1=C(c2ccc([N+](=O)[O-])cc2)CCC1=O	none
c1ccc(-c2nnc(-c3ccccn3)nn2)nc1	none
